HCV inh – qHTS Assay for Inhibitors of Hepatitis C Virus (HCV); Huh7.5.1 HCVcc-Cre infection, luciferase reporter, 44 h; 340,000 compounds, 3.4% hits; Potency, µM (series often up to 41.8 µM), for inactives: at the highest dose activity change, negative = inhibition, usual class: inhibitors; AID 651820, 2012; active = well fitted inhibition curve with a large enough effect; inconclusive = small, poorly fitted or top-dose-only effect, or another doubt; inactive = no such curve, though single readings can be large or run the other way; also: potency is read from the fitted curve at half-maximal effect
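A cell-based infection assay in which seeded cells (1,000 per well) receive test compound after 4 h, are inoculated with HCVcc-Cre at approximately 0.5 moi, and are incubated 44 h before luminescence detection.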
Vaccinia mCherry – qHTS for Stage-Specific Inhibitors of Vaccinia Orthopoxvirus: mCherry Reporter Primary qHTS; 310,000 compounds, 0.63% hits; Vaccinia virus mCherry reporter infection, fluorescence; Potency, µM (doses to about 36.5 µM), without a hit: at the top dose activity change, negative = inhibition, actives largely listed as inhibitors; calls by dose curve; tested in A549 cells; also: potency is read from the fitted curve at half-maximal effect; nearly all actives have a fitted effect of over 35% in size
HCMV inh – qHTS Assay for inhibitors of the human cytomegalovirus (HCMV) | HFF cells, HCMV-luciferase reporter, 72 h; hits give low values | activity change, negative = inhibition, % at 57.5 µM | 410,000 compounds, 4.5% hits | AID 1259415, 2018; in the data active = activity change below about -60%; inconclusive = no clear call, values can overlap the other calls; inactive = above about -39%
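Inhibition of viral replication was scored as loss of reporter luminescence in HFFs infected with HCMV-luciferase (MOI 1 PFU/cell) for 72 h; compounds tested at 2 doses, normalized to buffer and Salinomycin controls.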
LASV entry inh – qHTS for Inhibitors of binding or entry into cells for Lassa Virus | 300,000 compounds, 1.2% hits | Potency, µM (series often up to 37.9 µM), for inactives: at the highest dose activity change, negative = inhibition, usual class: inhibitors | Lassa virus pseudotype entry inhibition, cell reporter; calls by dose curve; tested in HEK293 cells; also: potency is read from the fitted curve at half-maximal effect; nearly all actives have a fitted effect of over 50% in size
Marburg entry inh – qHTS for inhibitors of binding or entry into cells for Marburg Virus; Marburg virus pseudotyped entry inhibition, cell reporter; Potency, µM (top dose mostly 37.8 µM), for the others: top-dose activity change, negative = inhibition, most hits filed as inhibitors; 300,000 compounds, 1.8% hits; calls by dose curve; tested in HEK293 cells; also: potency is read from the fitted curve at half-maximal effect
VACV Venus inh – qHTS for Stage-Specific Inhibitors of Vaccinia Orthopoxvirus: Venus Reporter Primary qHTS | Potency, µM (doses to about 36.5 µM), for the others: at the highest dose activity change, negative = inhibition, usual class: inhibitors | Vaccinia virus Venus reporter expression, fluorescence | 330,000 compounds, 0.46% hits; calls by dose curve; tested in A549 cells; also: potency is read from the fitted curve at half-maximal effect; nearly all actives have a fitted effect of over 30% in size
Active calls of the source: *; i = inactive; ? = inconclusive; / = not tested or not shown; ! = a repeat was not active; [ ] = another dose, or the depositor's remark. In the library only some 7.8% were active in any assay of this set; here they are far more common. % is scaled to controls: 0 for no effect and ±100 for the full control effect.

SMILES	HCV inh	Vaccinia mCherry	HCMV inh	LASV entry inh	Marburg entry inh	VACV Venus inh
CC(O)(COc1ccccc1)c1ccc2c(c1)CN(C/C=C/c1ccco1)CCO2 (stereo not given)	/	-4.8%	/	/	/	3.1%
Cc1cc(C(=O)NCc2ccccc2)c2c(C)nn(-c3cccc(Cl)c3C)c2n1	/	-14.4%	13.1	3.6%[46.1 µM]	/	-19.5%
COc1ccc(C2c3ccc4ccccc4c3Oc3ncn(CCN4CCOCC4)c(=N)c32)cc1 (stereo not given)	?	/	?	9.8%	?	/
CC(=O)c1ccc(C(=O)NCc2nc(-c3ccccc3NC(=O)c3cc(C)oc3C)oc2C)cc1	/	-11.4%	/	/	/	-1.0%
COc1ccc(-n2nc(C(=O)N3CCCC(C)C3)c3c4ccccc4n(C)c3c2=O)cc1 (stereo not given)	/	-12.4%	-2.4	-5.9%[46.1 µM]	14.1%[46.1 µM]	-22.1%
CCC(C(=O)Nc1nc(C)c(C(=O)OC)s1)c1ccccc1 (stereo not given)	13.0%	-3.3%	4.4	21.4%[46.1 µM]	-10.6%[46.1 µM]	-21.1%
COc1ccc(-c2cc(=O)oc3cc(OC(=O)C4CCCCC4)c(Cl)cc23)cc1	-2.6%	/	-90.8*	3.6%	-12.3%	/
Cc1ccc(-c2cc(C(=O)N/N=C\c3cnn(C)c3C)c3ccccc3n2)cc1C	-19.6%	i	-30.9	11.2µM*	-24.0%	-17.8%
CCOc1ccc2nc(N3C(=O)/C(=C/c4ccccc4)NC3=S)sc2c1	?	1.8%	66.6	12.6µM*	?	-8.7%
CC(=O)N1CCN(CCS(=O)(=O)c2ccc(Br)cc2)CC1	18.8%	17.8µM*	-23.1	7.5%	-5.8%	?
O=C(O)CCCCCNS(=O)(=O)c1cccc2c1C(=O)c1ccccc1C2=O	-15.9%	4.47µM*	-8.5	0.6%	?	5.01µM*
Fc1cccc(F)c1-n1c(CN2CCCCC2)csc1=S	?	-23.0%	-68.0*	-12.6%[46.1 µM]	6.31µM*	-20.1%
CC(=O)OC[C@@H]1O[C@H](C/C=N\OCC[C@H]2C=C[C@H](OC(C)=O)[C@@H](COC(C)=O)O2)C=C[C@@H]1OC(C)=O	/	/	/	/	10.3%[14.2 µM]	/
Cc1nn(CCCC(=O)Nc2ccccc2C(F)(F)F)c(=O)c2c1sc1ccccc12	/	-15.1%	-7.4	5.0%[46.1 µM]	?	-9.6%
CC(=O)n1c2ccccc2c2c1c1ccccc1n2C	2.24µM*	/	66.0	4.0%	-11.6%	0.1%
COc1cc(CNCCCN2CCOCC2)c(Br)cc1OC(C)C	?	-11.4%	27.5	?	?	-10.6%
CC(C)(CO)N=C1NS(=O)(=O)c2cc([N+](=O)[O-])ccc21	?	i	-7.1	?	-11.6%	-23.1%
Cc1[nH]c2ccccc2c1C(=O)CSC(=S)N(C)C	4.9%	i	-34.1	2.9%	2.1%	-4.9%
Clc1ccc(CNC2CCN(Cc3ccccc3)CC2)cc1	8.91µM*	-14.4%	-2.0	-17.9%[46.1 µM]	10µM*	-23.5%
CCOc1ccc2c(c1)OC(c1ccc(C)cc1)(C(F)(F)F)NC2=O (stereo not given)	-18.3%	?	-83.0*	?	-26.3%	?
CN(C)CCCn1cnc2c(c1=N)C(c1ccccc1)c1ccc3ccccc3c1O2 (stereo not given)	8.91µM*	?	-98.5*	/	/	17.8µM*
C(=N\Nc1nc(-c2ccccc2)cs1)/c1cccnc1	?	/	48.6	?	?	/
O=C(NCC1CCCO1)c1ccc2c(=O)n(Cc3ccc(Cl)cc3)c(=S)[nH]c2c1 (stereo not given)	10.0%	i	-10.8	?	?	-0.2%
C=C1C(=O)[C@@]23[C@H](O)C[C@@H]4C(C)(C)CC[C@H](O)[C@@]4(C)[C@@H]2CC[C@@H]1[C@H]3O	?	?	-97.0*	10.3µM*	?	2.51µM*
CN(Cc1ccccc1)C(=O)c1cc2c(s1)-c1ccc(Cl)cc1SC2	/	33.5%	14.7	?	?	-12.8%
SMILES	HCV inh	Vaccinia mCherry	HCMV inh	LASV entry inh	Marburg entry inh	VACV Venus inh
O=[N+]([O-])c1ccc(C=C2c3ccccc3-c3ccccc32)cc1	/	-15.0%	/	/	/	-7.4%
Cc1ncc2c(c1CNC(=O)c1cncs1)CCN(C(=O)c1ccc(-c3ccccc3)cc1)C2	/	-19.4%	/	/	/	-11.7%
CCCNC(=O)COC(=O)c1ccccc1C(=O)c1ccc(Cl)c([N+](=O)[O-])c1	?	?	-113.3*	?	3.16µM*	14.1µM*
CC1(C(=O)NCc2cccc(C(F)(F)F)c2)CCN1C1Cc2ccccc2C1 (stereo not given)	/	i	22.9	/	/	-10.4%
COc1ccc(C(=O)/C=C/c2ccccc2OC)c(OC(=O)c2ccc([N+](=O)[O-])cc2)c1	12.6µM*	?	-26.7	-5.5%	?	-20.1%
C[C@@H]1CN([C@@H](C)CO)C(=O)CCCn2cc(nn2)CO[C@H]1CN(C)C(=O)c1ccc(N2CCN(C)CC2)cc1	/	/	-19.8	/	/	/
COc1ccccc1NC(=O)c1ccc(-c2ccc(Br)cc2)o1	8.91µM*	?	167.7	?	-16.5%	?
Cc1n[nH]c(=S)n1Cc1ccccc1	18.9%	-20.6%	-82.2*	/	/	-6.0%
O=C(CSc1nnc2c3ccccc3c3ccccc3c2n1)Nc1ccccc1F	-13.0%	i	-87.8*	12.1%	12.8%	-0.7%
COc1ccc(CCNC(=O)c2ccncc2)cc1OC	-22.3%	/	-23.0	8.5%	-27.1%	-1.5%
CCc1c(C)nc(SCC(N)=O)c(C#N)c1C	-14.2%	-0.5%	-63.9*	8.1%	7.6%	-5.9%
CCC(C(=O)Nc1ccccc1C(=O)OC)n1c(C)c2cnn(-c3ccccc3)c(=O)c2c1C (stereo not given)	/	-6.8%	-2.7	-27.1%[46.1 µM]	?	-4.7%
Cc1cc(C)nc(Nc2cccc(Cl)c2)n1	1.1%	/	-16.5	/	/	/
COc1ccc(CCNC(=O)Cn2c(=O)n(Cc3ccco3)c(=O)c3ccc(Cl)cc32)cc1OC	11.2µM*!	-13.6%	?	-5.9%	?	-0.8%
CCN(c1cccc(C(F)(F)F)c1)S(=O)(=O)c1ccc2c(c1)CCN2C(=O)C1CC1	?	?	-81.8*	?	?	?
C[C@@H]1CN([C@@H](C)CO)S(=O)(=O)c2ccc(Br)cc2O[C@@H]1CN(C)Cc1ccc2c(c1)OCO2	/	/	-35.6	/	/	/
CCCOc1ccc(N2C(=O)C[C@@H](N(Cc3ccc(S(N)(=O)=O)cc3)C(=O)CC)C2=O)cc1	/	/	/	/	2.6%	/
COc1ccc([N+](=O)[O-])cc1N(CC(O)CN(CC(C)C)CC(C)C)S(=O)(=O)c1ccccc1 (stereo not given)	-19.6%	-9.8%	75.9	4.7%	11.6µM*	-7.8%
O=C(NCCCc1cnc[nH]1)NCCCN(Cc1ccc(Cl)cc1)c1ccc(Br)cn1	/	-6.9%	/	/	/	-15.8%
CCN1C(=O)[C@H]2[C@@H](c3ccc(-c4ccc(F)cc4)c(OC)c3)N3CCC[C@@]3(C(=O)OC)[C@H]2C1=O	3.16µM*	?	37.9	/	/	-22.6%

Bioassay records as filed in PubChem.
